Here are results for 6 molecules from PubChem BioAssay (NCI).

Molecules are shown by their SMILES. About 83,000 compounds went through this panel and 20% of them were active in at least one assay; those are over-represented in the sample as a whole.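 Activity criterion: percent growth below 10, measured after cells in 96-well plates were exposed to a single compound concentration for 48 hours.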 Active and inactive are the calls of the source.

For the experiment, the system named is MDA-MB-468 breast. As to the kind of experiment: NCI-60 one-dose screen, 48 h (100 = growth as untreated, 0 = no growth, -100 = all killed). The settings on record: 10 µM unless noted.
With `O=[N+]([O-])c1ccc(N2CCN=N2)cc1`, the growth was 93.9% (inactive).

Take `Cc1cc(-c2ccc3nc(N)sc3c2)nc2ccc3[nH]ncc3c12`: the growth was 5.34% (active).

Consider `NC(=O)CC1(c2ccccc2)CCCCC1`, for which the growth was 104% (inactive).

Regarding `COc1ccccc1/C=N\Nc1ccc([N+](=O)[O-])cn1`, the growth is 109% (inactive).

Regarding `CCOC(=O)c1cc(C(=O)c2ccc(Br)cc2)n2cc(C)cc(C)c12`, the growth was 108% (inactive).

For the molecule `S=C(SSC(=S)N(c1ccccc1)c1ccccc1)N(c1ccccc1)c1ccccc1`, the growth is 107% (inactive).
